Measurements published in PubChem BioAssay AID1159580 (chemical genetic matrix, 2015).
“And” between values parts separate entries of the source, which are not always exact repeats. Identical values can stand only once. Among all 5,500 compounds or so, about 2,000 (36%) were called active. Inconclusive results (about 18%) are left out. No stated cut-off is given here; in the data, active means normalized growth mostly below about 0.91 (no sharp cut-off); inconclusive means no clear call, values can overlap the other calls; inactive means mostly above about 0.92. The list shows a part of the results.

Assay: chemical genetic growth profiling, strain panel (AID 1159580);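 further: tested at 20 µM; growth read once vehicle control cultures reached saturation at 30 °C; 1 = growth at the plate median or of vehicle wells; lower values mean less growth of the strain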
Conditions: S. cerevisiae deletion strains, growth OD

Measured: normalized growth

C[C@@H]1CC[C@H]2C(C)(C)C3CC12CC[C@@]3(C)O (stereo partly specified)
active: locus YAL030W, strain snc1, active compounds read low 0.884 | locus YBL061C, strain skt5, active compounds read low 0.754 | locus YBR009C, strain hhf1, active compounds read low 0.658 | locus YBR023C, strain chs3, active compounds read low 0.7 | locus YBR231C, strain swc5, active compounds read low 0.862 | locus YBR279W, strain paf1, active compounds read low 0.907 | locus YCL011C, strain gbp2, active compounds read low 0.811 | locus YCL016C, strain dcc1, active compounds read low 0.859 | locus YDL005C, strain med2, active compounds read low 0.848 | locus YDL192W, strain arf1, active compounds read low 0.872 | locus YDR137W, strain rgp1, active compounds read low 0.67 | locus YDR159W, strain sac3, active compounds read low 0.603 | locus YDR195W, strain ref2 0.318 | locus YDR297W, strain sur2, active compounds read low 0.906 | locus YDR392W, strain spt3, active compounds read low 0.301 | locus YEL003W, strain gim4, active compounds read low 0.848 | locus YEL061C, strain CIN8 (second series), active compounds read low 0.875 | locus YEL061C, strain CIN8, active compounds read low 0.917 | locus YER015W, strain faa2, active compounds read low 0.86 | locus YER016W, strain bim1, active compounds read low 0.904 | locus YER111C, strain swi4, active compounds read low 0.77 | locus YER155C, strain BEM2 (second series), active compounds read low 0.74 | locus YER155C, strain BEM2, active compounds read low 0.876 | locus YFR010W, strain ubp6, active compounds read low 0.863 | locus YGL086W, strain mad1, active compounds read low 0.911 | locus YGL173C, strain kem1, active compounds read low 0.795 | locus YGL240W, strain doc1, active compounds read low 0.805 | locus YGL253W, strain hxk2, active compounds read low 0.897 | locus YHR027C, strain rpn1, active compounds read low 0.888 | locus YHR142W, strain chs7, active compounds read low 0.605 | locus YJL095W, strain BCK1 (second series), active compounds read low 0.699 | locus YJL129C, strain trk1, active compounds read low 0.859 | locus YJL164C, strain tpk1, active compounds read low 0.753 | locus YJL166W, strain qcr8, active compounds read low 0.669 | locus YJL187C, strain SWE1, active compounds read low 0.833
inactive: locus YAL021C, strain ccr4, active compounds read low 0.942 | locus YAL026C, strain drs2, active compounds read low 0.918 | locus YBR021W, strain FUR4, active compounds read low 0.935 | locus YBR171W, strain sec66, active compounds read low 0.962 | locus YBR229C, strain ROT2, active compounds read low 1.02 | locus YCL029C, strain bik1, active compounds read low 1.01 | locus YCL061C, strain MRC1, active compounds read low 0.952 | locus YCL069W, strain vba3, active compounds read low 0.977 | locus YCR088W, strain abp1, active compounds read low 0.976 | locus YDL035C, strain GPR1, active compounds read low 0.979 | locus YDL040C, strain nat1, active compounds read low 0.952 | locus YDL074C, strain BRE1, active compounds read low 0.913 | locus YDL101C, strain DUN1, active compounds read low 0.988 | locus YDL185W, strain tfp1, active compounds read low 0.99 | locus YDR001C, strain nth1, active compounds read low 1.01 | locus YDR101C, strain arx1, active compounds read low 0.939 | locus YDR150W, strain NUM1, active compounds read low 1.02 | locus YDR162C, strain NBP2, active compounds read low 1 | locus YDR318W, strain mcm21, active compounds read low 0.95 | locus YDR334W, strain swr1, active compounds read low 1 | locus YDR335W, strain msn5, active compounds read low 0.928 | locus YDR388W, active compounds read low 0.969 | locus YDR502C, strain sam2, active compounds read low 0.924 | locus YEL037C, strain rad23, active compounds read low 0.973 | locus YER110C, active compounds read low 0.984 | locus YER167W, strain BCK2, active compounds read low 0.948 | locus YGL078C, strain dbp3, active compounds read low 0.955 | locus YGL167C, strain pmr1, active compounds read low 1.01 | locus YGL227W, strain vid30, active compounds read low 0.969 | locus YGL248W, strain PDE1, active compounds read low 0.968 | locus YGR135W, strain pre9, active compounds read low 0.922 | locus YGR252W, strain gcn5, active compounds read low 0.97 | locus YHR013C, strain ard1, active compounds read low 0.961 | locus YHR030C, strain SLT2, active compounds read low 0.93 and 0.993 | locus YHR079C, strain IRE1 (second series), active compounds read low 1.02 | locus YHR079C, strain IRE1, active compounds read low 0.99 | locus YHR094C, strain hxt1, active compounds read low 0.992 | locus YHR129C, strain ARP1, active compounds read low 0.968 | locus YHR200W, strain rpn10, active compounds read low 0.941 | locus YIL066C, strain RNR3, active compounds read low 0.937 | locus YIL073C, strain SPO22, active compounds read low 0.974 | locus YIL125W, strain kgd1, active compounds read low 0.959 | locus YIR030C, strain dcg1, active compounds read low 0.987 | locus YJL092W, strain hpr5, active compounds read low 0.968 | locus YJL095W, strain BCK1, active compounds read low 0.927 and 1.01 | locus YJL115W, strain asf1, active compounds read low 0.996 | locus YJL134W, strain LCB3, active compounds read low 1.01 | locus YJL154C, strain vps35, active compounds read low 0.983 | locus YJL168C, strain set2, active compounds read low 0.986 | locus YJL187C, strain SWE1 (second series), active compounds read low 0.986 | locus YJR043C, strain POL32, active compounds read low 0.97
